Assay results reported in PubChem BioAssay (Tox21).
Records with an inconclusive call do not appear. A number with no mark means an inactive call. The call rests on the fitted dose curve; in most records, active means well fitted inhibition curve with a large enough effect in the signal ratio in the repeat runs (not every such curve was filed as active); inconclusive means weak or mixed curves, or effect the other way; inactive means no such curve, though single readings can be large or run the other way; the % refers to the signal ratio.

molecular target: Peroxisome proliferator-activated receptor delta (Homo sapiens) (UniProt Q03181); assay: qHTS assay to identify small molecule antagonists of the peroxisome proliferator-activated receptor delta (PPARd) signaling pathway (AID 743215); conditions: HEK293H PPARd-UAS-bla, beta-lactamase FRET ratio, antagonist, 17 h; series mostly up to 62 µM; ratio activity, negative = inhibition: at the top concentration;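 further: cells stimulated with agonist L165041 at 300 nM final during compound exposure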
Description: U.S. Tox21 Program National Center for Advancing Translational Sciences [NCATS] NIH Chemical Genomics Center [NCGC] U.S. Environmental Protection Agency [EPA] National Institutes of Environmental Health Sciences [NIEHS] National Toxicology Program [NTP] U.S. Food and Drug Administration [FDA] Tox21 Assay Overview: The peroxisome proliferator-activated receptors (PPARs) are lipid-activated transcription factors of the nuclear receptor superfamily with three distinct subtypes namely PPAR alpha, PPAR delta (PPARd) and PPAR gamma. All these subtypes heterodimerizes with Retinoid X receptor (RXR) and have different physiological functions. […] To identify the compounds that inhibit PPAR-delta signaling, GeneBLAzer PPAR delta UAS-bla HEK293H cell line (Invitrogen, Carlsbad, CA, USA) containing a beta-lactamase reporter gene under the control of an Upstream Activator Sequence (UAS) was used to screen the Tox21 compound library.
Tox21 Assay Protocol Summary: PPARd-bla cells were dispensed at 3000 cells/5uL/well in 1536-well black wall/clear bottom plates using a Multidrop Combi (Thermo Fisher Scientific, Waltham, MA) dispenser. After the assay plates were incubated at 37 C and 5% CO2 for 5 h, 23 nL of compounds dissolved in DMSO, positive controls or DMSO only was transferred to the assay plate by a Pintool station (Kalypsys, San Diego, CA), followed by addition of 1ul L165041 (300 nM, final concentration in the wells). The assay plates were incubated at 37 C for 17 h, and then 1 uL of LiveBLAzerTM B/G FRET substrate was added using a Bioraptr Flying Reagent Dispenser (FRD) workstation (Beckman Coulter, Indianapolis, IN, USA). The assay plates were incubated at room temperature for 2 h and fluorescence intensity was measured by an Envision plate reader (PerkinElmer, Shelton, CT).
On the % scale 0 is the no-effect control and ±100 the full control effect.

Chain of Peroxisome proliferator-activated receptor delta (Homo sapiens) (Q03181 whole entry, looked up): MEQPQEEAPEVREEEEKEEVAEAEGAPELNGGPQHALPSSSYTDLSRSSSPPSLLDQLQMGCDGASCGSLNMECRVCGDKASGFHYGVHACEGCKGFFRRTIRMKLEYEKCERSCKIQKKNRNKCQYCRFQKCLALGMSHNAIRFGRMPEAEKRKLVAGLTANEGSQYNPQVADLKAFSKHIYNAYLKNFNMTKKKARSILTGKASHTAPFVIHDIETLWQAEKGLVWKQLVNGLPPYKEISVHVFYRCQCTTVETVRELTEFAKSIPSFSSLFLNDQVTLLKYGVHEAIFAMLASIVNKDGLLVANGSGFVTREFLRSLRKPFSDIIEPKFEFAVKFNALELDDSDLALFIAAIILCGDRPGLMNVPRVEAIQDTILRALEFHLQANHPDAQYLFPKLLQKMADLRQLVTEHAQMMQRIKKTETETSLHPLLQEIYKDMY

SMILES | ratio activity, negative = inhibition
CCCCOCC(C)OCC(C)O (stereo not given) | -17.9% [at 80.4 µM]
c1cc(CN2CCCCC2)cc(OCCCNc2nc3ccccc3s2)c1 | 2.56%
N#CC1(O)CCCCC1 | -0.895% [at 80.4 µM]
CC(C)c1cccc(O)c1 | 0.188% [at 80.4 µM]
C1COCCO1 | 10.5% [at 80.4 µM]
CC(C)[N+](C)(C)CC(O)COc1cccc2ccccc12 (stereo not given) | -3.86%
COc1ccc2cc(C=O)ccc2c1 | 4.69%
CC(C)COC(=O)C(C)C | -3.25%
CC(C)CCCC(C)CCCC(C)CCCCC(C)CCCC(C)CCCC(C)C (stereo not given) | -1.3%
Fc1ccccc1-c1ccccc1 | -4.67% [at 80.4 µM]
COCc1ccc(COC)cc1 | 10.8%
COc1ccc(NC(C)=O)cc1 | 7.73% [at 80.4 µM]
COc1ccc(COC=O)cc1 | 1.16%
O=C(O)c1ccccc1-c1ccc(C(F)(F)F)cc1 | 2.53%
Cc1onc(-c2ccccc2)c1-c1ccc(S(N)(=O)=O)cc1 | 8.14%
CC(=O)c1ccc(C)cc1 | 12.3%
CCCCNc1ccccc1 | 1.05%
CC(C=O)Cc1ccc(C(C)C)cc1 (stereo not given) | 3.59%
CO[Si](OC)(OC)OC | -6.71%
Oc1cc(O)c2c(c1)O[C@H](c1ccc(O)c(O)c1)[C@H](O)C2 | 0.716%

SMILES | ratio activity, negative = inhibition
C=C(C)C(=O)OCCC(C)OC(=O)C(=C)C (stereo not given) | 5.13%
Cc1ccc(Nc2ccc(O)c3c2C(=O)c2ccccc2C3=O)cc1 | -8.77%
NC(=O)Nc1nc2ccccc2[nH]1 | -2.27%
CCCCCCCCCCCCCCCCCCOCC(O)CO (stereo not given) | 0.953%
Cc1ccccc1C(=O)O | 1.12%
NC(=S)Nc1cccc2ccccc12 | -0.221% [at 6.26 µM]
CCCC(=O)O[C@]1(C(=O)CCl)[C@@H](C)C[C@H]2[C@@H]3CCC4=CC(=O)C=C[C@]4(C)[C@@]3(F)C(=O)C[C@@]21C | 14.6%
OCc1ccccn1 | 0.61%
CCCCCCCCCCCCCCCCCC(=O)OCCCCCCCCCCCCCC(C)C | 3.75%
C=C(C)C1CC=C(C)C(O)C1 (stereo not given) | -1.39% [at 80.4 µM]
CCCCCCCCCCCCCCC | 10.2%
CC(C)CCCC(C)NCCC(C)C (stereo not given) | -0.735%
CCCOc1ccccc1-c1nc2n[nH]nc2c(=O)[nH]1 | -6.42%
CCCCc1ccc2cccc(S(=O)(=O)O)c2c1 | -9.23%
COc1cc(O)cc(O)c1 | 2.18%
CCN1CCCC(OC(=O)C(c2ccccc2)c2ccccc2)C1 (stereo not given) | -20.4%
C=CCSCC1Nc2cc(Cl)c(S(N)(=O)=O)cc2S(=O)(=O)N1 (stereo not given) | -2.71%
C=CC(=O)N1CCOCC1 | 23.3%
C(=C(c1ccccc1)c1ccccc1)c1ccccc1 | 1.56%
c1ccc2cnncc2c1 | -15.4%
